The values that follow come from PubChem BioAssay (Tox21).

Results filed as inconclusive are left out. Activity calls are given as the source filed them. Unless noted, calls follow the shape of the dose curve; as a rule, active = well fitted curve in the direction sought with a large enough effect in the repeat runs; inconclusive = weak or mixed curves; inactive = no such curve, though single readings can be large; an effect the other way counts as inactive or inconclusive.

A short description of experiment [1]: A CellTox Green Cytotoxicity Assay to monitor cytotoxicity in HepG2 cells - 24 hour (AID 1224878). Also: nearly all actives have a fitted effect of over 45% in size. In short, it runs like this: (§1)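 Real-time cytotoxicity: fluorescence of a cell-impermeant cyanine dye binding DNA of dead HepG2 cells, measured repeatedly (0–40 h) during compound exposure at 37 C. Cells seeded 600/well with reagent, dosed after 5 h.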
A short description of experiment [2]: A CellTox Green Cytotoxicity Assay to monitor cytotoxicity in HepG2 cells - 40 hour (AID 1224879). Also: nearly all actives have a fitted effect of over 40% in size. In short, it runs like this: as §1
Experiment [3] in a line: qHTS RealTime-Glo MT Cell Viability Assay in HEK293 cells - 0 hour (AID 1224880). Also: nearly all actives have a fitted effect of over 45% in size. Also: potency is read from the fitted curve at half-maximal effect. A digest of the protocol:
(§2)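 Luminescence, which tracks viable cell number through reduction of the prosubstrate to a NanoLuc substrate, was read over continuous 37 C culture. Cells (600/well) were premixed with reagent and rested 5 h before 23 nL of compound in DMSO was pinned.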

Experiment [4] is described as follows: A CellTox Green Cytotoxicity Assay to monitor cytotoxicity in HEK293 cells - 32 hour (AID 1224881). Also: nearly all actives have a fitted effect of over 40% in size. In short, it runs like this:
(§3)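 Fluorescence from a DNA-binding dye excluded by viable cells was measured repeatedly in the same HEK293 wells (600 cells/well) during continuous compound exposure at 37 C. Each assay gives one read point: 0, 8, 16, 24, 32 or 40 h.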

Experiment [5] can be described thus: A CellTox Green Cytotoxicity Assay to monitor cytotoxicity in HepG2 cells - 0 hour (AID 1224882). Also: nearly all actives have a fitted effect of over 35% in size. A digest of the protocol: as §1
Experiment [6] is described as follows: A CellTox Green Cytotoxicity Assay to monitor cytotoxicity in HepG2 cells - 32 hour (AID 1224883). Also: nearly all actives have a fitted effect of over 50% in size. In short, it runs like this: as §1
Experiment [7] is described as follows: A CellTox Green Cytotoxicity Assay to monitor cytotoxicity in HEK293 cells - 8 hour (AID 1224884). Also: nearly all actives have a fitted effect of over 35% in size. In short, it runs like this:
as §3

The nature of experiment [8]: qHTS RealTime-Glo MT Cell Viability Assay in HepG2 cells - 16 hour (AID 1224885). Also: nearly all actives have a fitted effect of over 50% in size. In short, it runs like this:
(§4)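 Viability was tracked continuously by NanoLuc luminescence from prosubstrate reduced by living HepG2 cells, at successive time points over 40 h of compound exposure. Cells with reagent were preincubated 5 h at 37 °C before compound addition.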

Experiment [9] in a line: qHTS RealTime-Glo MT Cell Viability Assay in HEK293 cells - 8 hour (AID 1224887). Also: top concentration of the series differs between compounds; nearly all actives have a fitted effect of over 50% in size. In short, it runs like this: as §2
(In qHTS, concentration-response curves come from the screen itself.)

The nature of experiment [10]: A CellTox Green Cytotoxicity Assay to monitor cytotoxicity in HEK293 cells - 16 hour (AID 1224888). Also: nearly all actives have a fitted effect of over 35% in size. A digest of the protocol: as §3
Experiment [11] can be described thus: qHTS RealTime-Glo MT Cell Viability Assay in HepG2 cells - 0 hour (AID 1224889). Also: nearly all actives have a fitted effect of over 50% in size. Also: potency is read from the fitted curve at half-maximal effect. In short, it runs like this: as §4
The nature of experiment [12]: A CellTox Green Cytotoxicity Assay to monitor cytotoxicity in HepG2 cells - 8 hour (AID 1224890). Also: nearly all actives have a fitted effect of over 45% in size. In short, it runs like this:
as §1

The nature of experiment [13]: qHTS assay to identify small molecule antagonists of the estrogen receptor alpha (ER-alpha) signaling pathway using the BG1 cell line in the presence of 0.1 nM 17-beta-estradiol - cell viability counter screen (AID 1259241). Also: nearly all actives have a fitted effect of over 40% in size. In short, it runs like this:
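In this screen, hormone-deprived VM7Luc4E2 cells were seeded at 4,000 per well, dosed with compound and 0.1 nM estradiol final, and incubated 22 hr at 37C and 5% CO2; fluorogenic live-cell protease signal reported viability.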

Experiment [14] in a line: qHTS assay to identify small molecule antagonists of the androgen receptor (AR) signaling pathway using the MDA cell line in the presence of 0.5 nM R1881 - cell viability counter screen (AID 1259242). Also: nearly all actives have a fitted effect of over 45% in size. A digest of the protocol: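 Live-cell protease activity was measured by CellTiter-Fluor fluorescence after 30 min. Before that, MDA-kb2 MMTV-luciferase cells had 16 hr at 37C without CO2, exposed to test compounds and 0.5 nM R1881 final.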

The target of experiment [15] is Estrogen receptor (Homo sapiens) (UniProt P03372). In words: qHTS assay to identify small molecule antagonists of the estrogen receptor alpha (ER-alpha) signaling pathway using the BG1 cell line in the presence of 0.1 nM 17-beta-estradiol (AID 1259244). Also: nearly all actives have a fitted effect of over 50% in size. A digest of the protocol: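 Luciferase luminescence (ONE-Glo, 30 min at room temperature) was read after 22 hr at 37C exposure to compounds plus 17beta-estradiol at 0.1 nM final. Cells were VM7Luc4E2 with endogenous ER-alpha and an ERE-driven luciferase, pre-cultured 5 days in hormone-depleted medium.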
Estrogen receptor (Homo sapiens), sequence (P03372 whole entry, looked up): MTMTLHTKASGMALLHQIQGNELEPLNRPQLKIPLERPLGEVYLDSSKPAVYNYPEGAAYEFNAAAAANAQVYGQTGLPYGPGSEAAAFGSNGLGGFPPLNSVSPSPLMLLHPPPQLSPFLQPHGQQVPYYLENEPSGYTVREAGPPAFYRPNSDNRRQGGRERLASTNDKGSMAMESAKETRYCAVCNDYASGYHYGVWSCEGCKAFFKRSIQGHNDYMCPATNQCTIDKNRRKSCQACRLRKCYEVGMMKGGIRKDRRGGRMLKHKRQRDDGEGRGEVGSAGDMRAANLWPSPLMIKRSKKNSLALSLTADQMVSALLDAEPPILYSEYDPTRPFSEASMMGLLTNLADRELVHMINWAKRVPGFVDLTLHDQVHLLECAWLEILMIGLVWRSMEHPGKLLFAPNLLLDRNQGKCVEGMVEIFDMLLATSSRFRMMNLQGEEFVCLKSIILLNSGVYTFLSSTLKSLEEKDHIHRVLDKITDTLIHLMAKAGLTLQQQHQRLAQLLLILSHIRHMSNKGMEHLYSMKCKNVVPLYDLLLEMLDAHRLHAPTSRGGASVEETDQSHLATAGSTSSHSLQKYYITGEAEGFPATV

Experiment [16] is described as follows: qHTS assay to identify small molecule phospholipidosis (PLD) inducers (AID 1259344; active = well fitted curve in the direction sought with a large enough effect; an effect the other way counts as inactive or inconclusive; also: potency is read from the fitted curve at half-maximal effect). A digest of the protocol:
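Read-out is LipidTOX Red fluorescence (ex 595/em 615) imaged in HepG2 cells after 24 h compound exposure at 37 C, with Hoechst nuclear counterstain (ex 352/em 461) allowing per-cell normalisation.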

A short description of experiment [17]: qHTS assay to identify small molecule HDAC inhibitors - cell viability counter screen (AID 1259365). A digest of the protocol: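 Measured quantity is CellTiter-Glo luminescence from wild-type HCT-116 cells after compound incubation of 2hr at 37C, 5% CO2; reagent developed 30min at room temperature.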
The nature of experiment [18]: qHTS RealTime-Glo MT Cell Viability Assay in HEK293 cells - 24 hour (AID 1224886). In short, it runs like this:
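Viability tracked continuously by luminescence as live cells reduce a prosubstrate for NanoLuc; HEK293 cells preincubated 5 h, compound-treated at 37 C, and read at 0, 8, 16, 24, 32 and 40 h.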

Experiment [19] has as its target Androgen receptor (Homo sapiens) (UniProt P10275). In words: qHTS assay to identify small molecule antagonists of the androgen receptor (AR) signaling pathway using the MDA cell line in the presence of 0.5 nM R1881 (AID 1259243). Also: nearly all actives have a fitted effect of over 50% in size. In short, it runs like this:
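Luminescent reporter readout (ONE-Glo, 30 min, room temperature) after 16 hr co-treatment of MDA-kb2 cells with test compounds and 0.5 nM R1881 final, at 37C without CO2. The MMTV-driven luciferase responds to both AR and GR.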

A short description of experiment [20]: qHTS assay to identify small molecule HDAC inhibitors (AID 1259364). A digest of the protocol: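 Luminescence read after 30 min room-temperature HDAC-Glo incubation measures cellular class I/II HDAC activity. Compounds were applied for 2 hr at 37 C to HCT-116 wild-type cells seeded the day before.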

Androgen receptor (Homo sapiens), sequence (P10275 whole entry, looked up): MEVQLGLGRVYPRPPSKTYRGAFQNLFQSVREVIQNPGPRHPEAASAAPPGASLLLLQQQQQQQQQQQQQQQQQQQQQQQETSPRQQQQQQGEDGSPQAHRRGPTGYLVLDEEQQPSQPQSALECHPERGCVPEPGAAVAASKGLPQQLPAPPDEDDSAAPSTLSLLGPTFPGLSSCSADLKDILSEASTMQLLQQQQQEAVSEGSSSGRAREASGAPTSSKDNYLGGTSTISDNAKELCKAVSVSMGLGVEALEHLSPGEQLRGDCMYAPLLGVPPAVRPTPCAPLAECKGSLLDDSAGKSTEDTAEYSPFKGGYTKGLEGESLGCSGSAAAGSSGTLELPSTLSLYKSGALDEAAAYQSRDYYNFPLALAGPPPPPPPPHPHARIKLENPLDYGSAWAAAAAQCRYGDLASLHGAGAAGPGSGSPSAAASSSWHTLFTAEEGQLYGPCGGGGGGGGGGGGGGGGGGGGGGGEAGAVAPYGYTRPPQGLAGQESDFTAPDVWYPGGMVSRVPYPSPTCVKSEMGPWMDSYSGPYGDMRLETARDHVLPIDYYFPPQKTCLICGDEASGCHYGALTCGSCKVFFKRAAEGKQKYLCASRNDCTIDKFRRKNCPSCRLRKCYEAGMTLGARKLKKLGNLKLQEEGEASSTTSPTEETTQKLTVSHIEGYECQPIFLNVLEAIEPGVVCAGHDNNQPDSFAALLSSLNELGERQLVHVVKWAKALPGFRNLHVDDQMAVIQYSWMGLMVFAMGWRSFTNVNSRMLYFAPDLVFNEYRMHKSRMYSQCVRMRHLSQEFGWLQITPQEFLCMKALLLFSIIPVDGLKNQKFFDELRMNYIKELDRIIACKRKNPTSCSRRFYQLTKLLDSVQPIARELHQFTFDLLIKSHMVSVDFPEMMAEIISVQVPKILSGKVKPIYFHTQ

Consider `CC(=O)SC[C@@H](C)C(=O)N1CCC[C@H]1C(=O)N[C@@H](Cc1ccccc1)C(=O)O`, for which the Potency entry in [1], in [2], in experiment [3], in [4], in experiment [5] and in [6] was “inactive” in each case. The Potency entry in experiment [7], in experiment [10], in experiment [11] and in experiment [12] was “inactive” each time. For the same compound, the compound was classed as inactive in [8], in experiment [9], in experiment [13], in experiment [14], in experiment [15] and in [17]. Also, the Potency in experiment [16] is 3.55 µM (active).
Consider `Cc1ccc(N)nc1`, for which the Potency entry in experiment [1], in experiment [2], in experiment [3], in experiment [4], in experiment [5] and in [6] was “inactive” in each case. Also, the Potency entry in [7], in experiment [10], in experiment [11] and in [19] was “inactive” each time. Also, the result in experiment [8], in experiment [18], in experiment [9], in experiment [13], in experiment [14] and in experiment [15] was inactive. In addition, in experiment [17], the outcome was inactive.
As to `C=CCN(CC=C)CC=C`, the Potency entry in [1], in [2], in experiment [3], in experiment [4], in experiment [5] and in experiment [6] was “inactive” each time. The Potency entry in experiment [7], in experiment [10], in experiment [11] and in [20] was “inactive” throughout. Besides, the outcome in experiment [8], in [18], in experiment [9], in [13], in [14] and in [17] was inactive.
Regarding `CCN1CCN(C(=O)N[C@@H](C(=O)N[C@@H]2C(=O)N3[C@@H]2SC(C)(C)[C@H]3C(=O)O)c2ccccc2)C(=O)C1=O`, the Potency entry in experiment [1], in experiment [2], in experiment [3], in experiment [4], in experiment [5] and in experiment [6] was “inactive” throughout. Further, the Potency entry in experiment [7], in experiment [10], in experiment [11], in [16] and in [20] was “inactive” throughout. Besides, the result in experiment [8], in experiment [18], in [9], in [13], in experiment [14] and in [15] was inactive. In addition, the call in experiment [17] was inactive.
In the case of `O=C(CCBr)N1CCN(C(=O)CCBr)CC1`, the Potency entry in experiment [1], in experiment [2], in experiment [3], in experiment [4], in experiment [5] and in experiment [6] was “inactive” throughout. In addition, the Potency entry in [7], in experiment [10], in experiment [11] and in [16] was “inactive” throughout. The compound was classed as inactive in experiment [8], in experiment [18], in experiment [9], in experiment [13], in experiment [14] and in experiment [15].
Turning to `CC/C=C\CCCCCCCCCCOC(C)=O`, the Potency entry in experiment [1], in [2], in [3], in experiment [4], in experiment [5] and in [6] was “inactive” each time. In addition, the Potency result in experiment [7], in [10], in experiment [12] and in experiment [20] was “inactive” in each case. Also, the result in experiment [8], in experiment [18], in experiment [9], in experiment [13], in [14] and in [15] was inactive. Moreover, in [17], the result was inactive.
As for `CCCCC(CC)COC(=O)CC#N` (configuration not stated), the Potency entry in [1], in experiment [2], in experiment [3], in experiment [4], in [5] and in [6] was “inactive” in each case. Besides, the Potency entry in experiment [7], in experiment [10], in experiment [11], in experiment [12] and in experiment [20] was “inactive” throughout. Also, the result in experiment [8], in experiment [9], in experiment [13], in experiment [14], in [15] and in experiment [17] was inactive.
On to `CNC(=O)c1c(I)c(NC(C)=O)c(I)c(C(=O)O)c1I`, for which the Potency result in experiment [1], in experiment [2], in experiment [3], in [4], in experiment [5] and in experiment [6] was “inactive” each time. In addition, the Potency result in experiment [7], in experiment [10], in experiment [11], in experiment [12] and in experiment [20] was “inactive” each time. The compound was classed as inactive in [8], in experiment [18], in experiment [9], in experiment [13], in experiment [14] and in experiment [17].
Regarding `CC(=O)OCC(=O)[C@@]1(O)CC[C@H]2[C@@H]3CCC4=CC(=O)C=C[C@]4(C)[C@H]3[C@@H](O)C[C@@]21C`, the Potency result in experiment [1], in experiment [2], in experiment [4], in experiment [5], in [6] and in experiment [7] was “inactive” throughout. Moreover, the Potency result in [10], in experiment [12], in experiment [16] and in experiment [20] was “inactive” throughout. Further, the Potency in [3] was 21.3 µM (active); in experiment [11] it was 10.7 µM (active). Further, the compound was classed as inactive in experiment [8], in [18], in experiment [9], in experiment [13] and in experiment [14].
